Reference: ChEMBL document CHEMBL3988442, “University of Dundee, Small-Polar-MMV Screening Library” (2021)
Among all 48,000 compounds or so, about 13,000 (27%) showed an effect of 50% or more. This is one part of the list.

What follows are compounds tested on Wolbachia pipientis (assay: Anti-Wolbachia Cell-Based Screen). Details: 5 µM.
Type: functional
Design: scale not given: in the data most compounds retested in dose-response had high values
With Cc1nn(-c2ccccc2)nc1C(=O)NCC(c1ccsc1)N(C)C (centres undefined) the “Percent Effect” value was -0.008163%. With Cc1cc(NCC2CCN(c3ccccc3)C2)n2ncnc2n1 (centres undefined) the “Percent Effect” value was 0.02222%. O=C(CCc1ccsc1)N1CCCCC1Cn1cccn1 (centres undefined) was tested, and the “Percent Effect” value was 114.6%. In the case of CN(C)CC1CSCCCN1C(=O)c1ccsc1 (centres undefined), the “Percent Effect” value was 106.6%. O=C(NCC1(CO)CC1)c1ccccc1F was tested, and the “Percent Effect” value was -18.48%. For NC(=O)NCC1CCCCN1C(=O)c1cccc(C(F)(F)F)c1 (centres undefined), the “Percent Effect” value was 3.602%. In the case of O=C(NCCc1cccs1)N1CCCC2(CCC(=O)N(C3CC3)C2)C1 (centres undefined), the “Percent Effect” value was -0.08952%. With Cc1cc(C[C@@H]2COC[C@@H]2NC(=O)CN2CCCC2)on1 the “Percent Effect” value was -5.725%. With CC(C)n1cc(S(=O)(=O)NCCc2nnc3ccccn23)cn1 the “Percent Effect” value was -12.48%. For Cc1ccccc1C(=O)NC1CCN(Cc2ncc(C(C)(C)C)o2)CC1, the “Percent Effect” value was 19.24%. Cn1c(=O)c2cc(C(=O)NCCOCC(F)(F)F)ccc2n(C)c1=O was tested, and the “Percent Effect” value was 109.9%. With Cc1ccc(CN2CCC3(CC2)CN(c2ccccc2)C(=O)CO3)o1.O=C(O)C(F)(F)F the “Percent Effect” value was 119.8%. For CCCN(CCC)S(=O)(=O)c1cc(NC(C)=O)ccc1C, the “Percent Effect” value was 31.01%. Cc1cnc(NC(=O)N2CCC(N3CCCCC3=O)CC2)s1 was tested, and the “Percent Effect” value was 0.5285%. With Cc1cc(C)n(C2CCCN(C(=O)C3=NN(C)C(=O)CC3)C2)n1 (centres undefined) the “Percent Effect” value was -1.412%. For CCN(CC(=O)NC)S(=O)(=O)c1cnc2c(c1)c(C)nn2C, the “Percent Effect” value was -1.026%. With Cc1cc(C)nc(N2CCCC(Cn3cc(CN(C)C)nn3)C2)n1 (centres undefined) the “Percent Effect” value was 5.215%. For CC(=O)NC1(C(=O)N2CCCN(c3cccnn3)CC2)CCCCC1, the “Percent Effect” value was 1.939%. COCC1CCN(C(=O)c2cc(O)nc(CC(C)C)c2)CC1 was tested, and the “Percent Effect” value was 9.231%. With Cc1ccc([C@@H]2CN(S(=O)(=O)c3cccs3)C[C@H]2N(C)C)cc1 the “Percent Effect” value was -8.469%. In the case of CC(=O)N1CCN(Cc2ccc(C(F)(F)F)cc2F)CC(O)C1 (centres undefined), the “Percent Effect” value was -3.674%. In the case of O=C(CCCn1cnc2ccccc2c1=O)Nc1nc[nH]n1, the “Percent Effect” value was 118.2%. With COc1ccc2nc(CNC(=O)c3cc(C(C)C)on3)[nH]c2c1 the “Percent Effect” value was -7.42%. COCc1cnc2n1CCN(C1CCC1)C2C.O=C(O)C(F)(F)F (centres undefined) was tested, and the “Percent Effect” value was 11.12%. O=C(COCC1CCCCO1)N1CCN(Cc2ccccc2F)C(=O)C1 (centres undefined) was tested, and the “Percent Effect” value was -11.31%. In the case of CN(C)Cc1cc(CC2(NCc3ccccc3Cl)COC2)no1, the “Percent Effect” value was -4.538%. N#Cc1ccnc(N2CCN(CC(O)c3ccc(F)c(F)c3)CC2)c1 (centres undefined) was tested, and the “Percent Effect” value was -18.53%. For COCC1CN(C(=O)c2ccco2)Cc2nccn2C1 (centres undefined), the “Percent Effect” value was 4.87%. In the case of COCCNC(=O)c1cccnc1Oc1ccc(Cl)cc1, the “Percent Effect” value was 115.3%. In the case of CNS(=O)(=O)CC1CCCN1c1ccc(Br)cn1 (centres undefined), the “Percent Effect” value was -12.02%. CC(=O)N(Cc1ccc(NCc2cnn(C(C)(C)C)c2)cc1)C(C)C was tested, and the “Percent Effect” value was 111.1%. In the case of COc1ccc(Cl)cc1C(=O)N1C[C@@H](NC(=O)N(C)C)[C@H](C(C)C)C1, the “Percent Effect” value was 96.11%. For CCc1nc(C2CCCN2C(=O)C2=COCC2)no1 (centres undefined), the “Percent Effect” value was -4.333%. With COCCCNC(=O)CN(C)C(C)c1nc(C(C)C)no1 (centres undefined) the “Percent Effect” value was 126.4%. CCc1cnc(CN2CCCC(c3cc(C)[nH]n3)C2)o1 (centres undefined) was tested, and the “Percent Effect” value was -1.395%. For CC(C)Oc1cccc(CC(=O)N(CC(N)=O)C2CCCC2)c1, the “Percent Effect” value was -6.842%. CC(C)c1nc(C2CCCN(C(=O)CCCn3cccn3)C2)no1 (centres undefined) was tested, and the “Percent Effect” value was 95.04%. In the case of O=C(Nc1cn[nH]c1)N(CCCO)C1CCc2ccccc21 (centres undefined), the “Percent Effect” value was -15.52%. With CC(=O)N1CCC(Oc2cccc(C#N)c2)CC1 the “Percent Effect” value was -7.429%. O=C1NCCCCC1Sc1ccc(F)c(F)c1 (centres undefined) was tested, and the “Percent Effect” value was 87.86%. CCC(CO)N(Cc1ccccn1)C(=O)c1ccc(=O)[nH]c1 (centres undefined) was tested, and the “Percent Effect” value was 7.999%. With Cc1nc(C2CCCN(C(=O)c3csc(C)n3)C2)no1 (centres undefined) the “Percent Effect” value was -14.77%. Cc1cnn(C(C)C2CC2)c1NC(=O)c1ccncc1 (centres undefined) was tested, and the “Percent Effect” value was -0.2997%. For Fc1ccc(CN2CCCCC2Cn2cncn2)c2ncccc12 (centres undefined), the “Percent Effect” value was 6.637%. For Cc1ccnn1CCC(=O)N1CCOC(CCc2ccccc2)C1 (centres undefined), the “Percent Effect” value was -2.997%. With Cc1cc(C(=O)N2CCN(Cn3cc(Cl)cn3)CC2)c(C)o1 the “Percent Effect” value was 0.3754%. For CC(O)c1cccc(N2CCC3(CCC(=O)N(CC(N)=O)C3)CC2)n1 (centres undefined), the “Percent Effect” value was -13.92%. CS(=O)(=O)CCc1ncnn1-c1ccc(F)c(Cl)c1 was tested, and the “Percent Effect” value was -1.677%. With CC(C)OCc1ccc(CNC(=O)NC2(CO)CCCC2)cc1 the “Percent Effect” value was 4.047%. In the case of CN(Cc1cccnc1)C1CC2(CCN(c3ncccn3)CC2)C1.O=C(O)C(F)(F)F.O=C(O)C(F)(F)F, the “Percent Effect” value was 96.99%. With Cc1ccc(-c2nc(CC(=O)N3CCCC(NC(=O)C(C)C)C3)cs2)o1 (centres undefined) the “Percent Effect” value was 6.035%. With Cc1cccc(-c2ccc(C(=O)NCCN3CCOCC3)c(=O)[nH]2)c1 the “Percent Effect” value was 3.561%. In the case of O=C(O)C(c1ccc2c(c1)OCCO2)N1CCC(N2CCSCC2)CC1 (centres undefined), the “Percent Effect” value was 114.8%. In the case of Cc1ccc(C(C(=O)N2CCN(C(=O)c3ccc[nH]3)CC2)N(C)C)cc1 (centres undefined), the “Percent Effect” value was 1.987%.
